Screens (PubChem)
RE007 growth inh: qHTS Assay for Inhibitors of the HIV-1 protein Vpr; S. pombe RE007 Vpr strain, BacTiter-Glo ATP luminescence, 24 h; Potency, µM (titrated, usually from 92.2 µM), for inactives: top-dose activity change, negative = less growth, most hits filed as inhibitors; 360,000 compounds, 0.21% hits; AID 651644, 2012; active means well fitted falling curve with a large enough effect; inconclusive means small, poorly fitted or top-dose-only effect; inactive means no such curve, though single readings can be large or run the other way; further: potency means the concentration at half of the fitted maximal effect; on the % scale 0 is the no-effect control and ±100 the full control effect; nearly all actives have a fitted effect of over 50% in size
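Fission yeast RE007 carrying one integrated HIV-1 vpr copy, seeded at OD 0.01 in PMG+AL medium with 23 nL pinned compound. Grown 24 h at 30 degrees; viability read by BacTiter-Glo luminescence after 5 min.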
TbPYK inhibitor: qHTS of Trypanosoma Brucei Inhibitors; Potency, µM (highest dose often 76.8 µM), without a hit: top-dose activity, negative = inhibition, most hits filed as inhibitors; TbPYK enzyme, Kinase-Glo Plus ATP luminescence, 45 min; pyruvate kinase (Trypanosoma brucei), Q57TT1; 410,000 compounds, 0.12% hits; AID 624173, 2012; further: potency means the concentration at half of the fitted maximal effect; on the % scale 0 is the no-effect control and ±100 the full control effect; nearly all actives have a fitted effect of over 50% in size
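Enzyme and substrate buffer are dispensed first and compound is pin-transferred. ADP at 130 uM final then starts the reaction, which runs 45 min at room temperature. Detection reagent is added for 10 min before luminescence is imaged.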
LmPK inh: qHTS Assay for Inhibitors of Leishmania Mexicana Pyruvate Kinase (LmPK). purified LmPK, Kinase-Glo ATP luminescence, 1 h. 290,000 compounds, 0.37% hits. Q27686. Potency, µM (doses to about 57.5 µM), for inactives: at the top dose activity change, negative = inhibition, actives largely listed as inhibitors. AID 1721, 2009; further: potency means the concentration at half of the fitted maximal effect; on the % scale 0 is the no-effect control and ±100 the full control effect
Target sequence (Q27686 whole entry, looked up): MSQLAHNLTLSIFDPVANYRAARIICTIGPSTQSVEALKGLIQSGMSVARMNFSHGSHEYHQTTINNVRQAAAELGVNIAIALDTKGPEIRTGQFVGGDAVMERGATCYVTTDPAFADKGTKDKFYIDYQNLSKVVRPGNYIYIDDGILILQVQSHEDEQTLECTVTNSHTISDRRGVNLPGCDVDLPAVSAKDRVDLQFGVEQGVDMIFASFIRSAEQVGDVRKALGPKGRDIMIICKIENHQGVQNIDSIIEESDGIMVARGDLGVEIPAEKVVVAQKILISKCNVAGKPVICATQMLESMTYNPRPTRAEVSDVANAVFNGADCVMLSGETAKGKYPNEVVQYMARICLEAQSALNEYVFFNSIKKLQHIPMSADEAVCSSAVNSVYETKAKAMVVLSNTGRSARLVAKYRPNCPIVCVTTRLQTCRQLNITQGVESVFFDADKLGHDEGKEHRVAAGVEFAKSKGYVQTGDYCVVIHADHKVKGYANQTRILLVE
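ATP generated from ADP (0.1 mM) and PEP (0.5 mM) by 0.1 nM LmPK over 1 h at room temperature (pH 7.2 imidazole buffer) was detected by coupled luciferase luminescence. Values were normalized to uninhibited and no-enzyme wells.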
CHX counter: Cycloheximide Counterscreen for Small Molecule Inhibitors of Shiga Toxin | 300,000 compounds, 12% hits | cell reporter, cycloheximide protein synthesis inhibition counterscreen | max response, %; in the data active means max response mostly above about 13%, no sharp cut-off; inactive means mostly below about 14%; further: read at 38.3 µM for the half of the compounds with a filed dose; 0% is about no effect
Giardia FBPA inh: qHTS Assay for Inhibitors of Fructose-1,6-bisphosphate Aldolase from Giardia Lamblia | A8B2U2 | purified Giardia FBPA | Potency, µM (series often up to 59.6 µM), inactives show at the top dose activity, negative = inhibition, hits mostly inhibitors | 290,000 compounds, 0.71% hits; further: potency means the concentration at half of the fitted maximal effect; on the % scale 0 is the no-effect control and ±100 the full control effect; nearly all actives have a fitted effect of over 55% in size
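Giardia FBPA (40 nM reagent) was preincubated 10 min at RT with compound (up to 57.5 uM final), then substrate plus GAPDH/TPI/NAD/arsenate coupling system with diaphorase/resazurin was added; resorufin fluorescence (525/598 nm) was read after 20 min.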
Shiga toxin inh: A qHTS for Small Molecule Inhibitors of Shiga Toxin; Vero cells, Shiga toxin protein synthesis inhibition reporter; 290,000 compounds, 9.2% hits; inhibition, % at 38.7 µM; AID 2315, 2010; in the data active means inhibition mostly above about 28%, no sharp cut-off; inactive means mostly below about 43%; further: 0% is about no effect
An asterisk follows results filed as active; u = inconclusive; x = not tested or not shown; [ ] = remark or other dose. The entries come from a sample that favours hits as a whole. Unless noted, the call rests on the fitted dose curve; in most records, active means well fitted curve in the direction sought with a large enough effect; inconclusive means small, poorly fitted or top-dose-only effect, or another doubt; inactive means no such curve, though single readings can be large; an effect the other way counts as inactive or inconclusive.

SMILES	RE007 growth inh	TbPYK inhibitor	LmPK inh	CHX counter	Giardia FBPA inh	Shiga toxin inh
O=[N+]([O-])c1cc(Cl)cc(/C=N/Nc2nc3ccccc3s2)c1O	-18%	-4%	-16%	32*	11%	41*
NS(=O)(=O)c1ccc(N/N=C/C=C/c2ccccc2[N+](=O)[O-])cc1	47%	1%	11%	37*	-2%	80*
O=C(Nc1cccc([N+](=O)[O-])c1)c1ccc2c(c1)OCCO2	-29%	0%	-12%	41*	-17%	89*
COCCCNC(=O)CSc1nc2nc(C)c(Cc3ccccc3Cl)c(C)n2n1	x	1%	x	x	x	x
CC1(C)OC(=O)C(=Cc2ccc(-c3ccc(Cl)c(C(=O)O)c3)o2)C(=O)O1	43%	16µM*	32%	8	-16%	-15
C/C(=N\Nc1nc2ccccc2[nH]1)c1cc2ccccc2o1	-24%	-7%	u	25*	-9%	39*
COc1ccc(C2C(C(=O)c3cccs3)=C(O)C(=O)N2c2cccc(C)n2)cc1 (configuration not stated)	4%	-3%	4%	8	13%	35
COc1ccc(NC(=O)C(C(C)C)N2Cc3ccccc3C2=O)cc1 (configuration not stated)	x	-2%	x	x	x	x
Cc1ccc(S(=O)(=O)/N=C(/Sc2ccccc2C(=O)O)c2ccccc2)cc1	9%	-3%	-2%	-11	x	-4
COc1ccc(C(=O)Nc2c(Cl)cc(Cl)cc2C(=O)N2CCOCC2)cc1	-11%	3%	-4%	-2	-1%	-7
COc1ccc(NC(=O)CSc2nc(N)c(C(=O)Nc3ccc(N(C)C)cc3)s2)cc1	6%	-5%	1%	40	-2%	124*
O=C(CC1OC(=O)c2ccccc21)Nc1cc(S(=O)(=O)N2CCOCC2)ccc1OCC(F)(F)F (configuration not stated)	-3%	-5%	x	x	x	x
CC(=O)c1ccc(NC(=O)C(C)OC(=O)c2ccc3c(c2)nc(C)n3-c2ccccc2)cc1 (configuration not stated)	5%	1%	-2%	29*	19%	45*
O=C(CSc1nnc(-c2ccc(Cl)cc2)o1)N1CCOCC1	3%	1%	-4%	53*	-1%	81*
CSc1nccc(NC(=O)c2cccc(Br)c2)n1	6%	-1%	4%	23*	20%	35
Cc1nn(-c2ccc(N3CCCCC3)nn2)c(C)c1CCC(=O)Nc1ccc(F)cc1	-1%	4%	11%	34*	x	55*
CC1CCCN(S(=O)(=O)c2ccc(NC(=O)c3nc(SC(C)C)ncc3Cl)cc2)C1 (configuration not stated)	x	-11%	x	x	x	x
O=C(NN=C1CCCCCC1)NC1CCCCC1	-4%	-4%	0%	30*	-1%	51*
Nc1nc(N)c2c(ccc3c2ccn3Cc2cccc([N+](=O)[O-])c2)n1	5.6µM*	1%	x	x	x	x
O=C(Nc1ccc2c(c1)OCO2)C1CCCCC1	-15%	-9%	1%	33*	5%	38*
O=C(NCc1ccccn1)/C(=C/c1ccco1)NC(=O)c1ccccc1	-3%	1%	2%	-3	-19%	-9
Cc1ccc(Oc2nc3c(c(=O)n(Cc4ccccc4)c(=O)n3C)n2C)cc1C	x	8%	x	x	x	x
COc1ccc(C2OC(=O)CC2C(=O)NCc2ccc(Cl)cc2)cc1OC (configuration not stated)	9%	2%	-3%	34*	6%	85*
Cc1ccc(O)c(-c2cc(-c3ccccc3C)[nH]n2)c1	u	-1%	5%	-2	-7%	33*
O=C(NC(=S)N1CCCC1)c1ccccc1	-9%	-19%	-7%	5	x	-7
SMILES	RE007 growth inh	TbPYK inhibitor	LmPK inh	CHX counter	Giardia FBPA inh	Shiga toxin inh
COCCNC(=O)C(C)OC(=O)C1=Cc2ccccc2OC1 (configuration not stated)	1%	-9%	-4%	15*	2%	18
CC(=O)Nc1ccc(-c2ccc3nnc(C)n3n2)cc1	-6%	-6%	8%	0	-3%	30
COCCn1c(C)cc(C(=O)CSc2nc3ccccc3o2)c1C	14%	-6%	-5%	51*	-2%	120*
C=CCOC(=O)NC(c1ccc(F)c(F)c1)C(C(=O)CCl)C(=O)OC (configuration not stated)	x	x	x	x	0%	x
CCCC[n+]1ccc(-c2nc3ccc([N+](=O)[O-])cc3[nH]2)cc1	u	3%	1%	7	-5%	6
C=C1CC[C@H](O)C/C1=C/C=C1\CCC[C@]2(C)[C@H]1CC[C@H]2[C@@H](C)CCCC(C)C	x	x	x	x	-9%[21.7 µM]	x
CCN(CC)CCNC(=O)CCCCn1c(=S)[nH]c2c([nH]c3ccc(OC)cc32)c1=O	8%	u	2.8µM*	-3	-9%	18
COc1ccc(C(=O)NCCc2nc3ccccc3[nH]2)cc1	x	3%	x	x	x	x
O=C(CC(Nc1ccc(F)cc1)C(=O)OCC(=O)c1cccs1)c1ccccc1 (configuration not stated)	u	4%	1%	16*	-1%	24
Cc1ccc(C(=O)OC(C)C(=O)c2cc(C)c(C)cc2C)o1 (configuration not stated)	-11%	0%	2%	20*	x	27
COc1cc(C(=O)N/N=C/c2ccc(OC(=O)c3ccccc3Cl)cc2)ccc1O	4%	3%	-1%	26*	2%	22
COc1ccccc1NC(=O)CN1C(=O)C2(SCC(=O)N2c2ccc(C)c(C)c2)c2ccccc21 (configuration not stated)	x	-5%	x	x	x	x
CCOc1ccc(Sc2cc(C(=O)NC(C)c3ccccc3)c3ccccc3n2)cc1 (configuration not stated)	x	3%	x	x	x	x
O=C(NCCc1ccccc1)c1cccc(N2CCCC2=O)c1	6%	1%	-13%	33*	x	30*
O=C(CSc1nnc(SCC(=O)c2ccco2)s1)c1ccco1	-1%	-11%	9%	20	-10%	15
Cc1ccccc1Cn1cc(NC(=O)c2cc(-c3ccc(Cl)cc3)on2)cn1	x	0%	x	x	x	x
O=C(Cc1c[nH]c2ccccc12)Nc1nc2ccccc2[nH]1	1%	-1%	2%	26*	-8%	74*
COc1ccccc1NC(=O)c1ccc2nc(C)sc2c1	-4%	-14%	-2%	46*	-16%	83*
COc1cc(Cl)c(C)cc1NC(=O)Cn1ncc2c3ccccc3n(Cc3ccccc3)c2c1=O	x	-4%	x	x	x	x
Cc1cc(=O)[nH]c(N/N=C/c2ccc(OC(=O)c3cccnc3)cc2)n1	-17%	5%	4%	-2	0%	-18
CC(CC(=O)N1CCc2ccccc21)n1cccn1 (configuration not stated)	14%	1%	0%	27*	3%	25
O=C(CO/N=C1\CCCc2nonc21)Nc1ccc(Br)cc1	-9%	-23%	1%	7	-12%	13
CN(C)S(=O)(=O)c1cccc(NC(=O)C2Cc3ccccc3CN2C(=O)c2ccco2)c1 (configuration not stated)	-19%	-23%	5%	21*	-7%	69*
